From ChEMBL document CHEMBL3988442, “University of Dundee, Small-Polar-MMV Screening Library” (2021)
Among all 66,000 compounds or so, about 960 (1.5%) showed an effect of 50% or more. The list comes from a sample in which strong results are over-represented; it also holds similar structures and randomly drawn compounds.

Test system: Trypanosoma brucei
Assay: Trypanosoma brucei 72 hour study
Assay type: functional, organism-based
Set-up: scale not given: in the data most compounds retested in dose-response had high values

Compound: NC(=O)Cn1cc(NC(=O)NCCN2CCc3ccccc3C2)cn1
- Percent Effect (10 µM): -24.97%

Compound: O=C(NC[C@H]1CCCC[C@H]1O)c1ccc2nc(-c3ccco3)[nH]c2c1
- Percent Effect (30.3 µM, […]): 17.46%
- Percent Effect (10 mM, 10 mM as filed; unlikely as a test dose): -68.89%

Compound: O=C(NC[C@H]1CCCC[C@H]1O)c1cccc2[nH]c(-c3cccs3)nc12
- Percent Effect (30.3 µM, […]): 101.4%
- Percent Effect (10 mM, 10 mM as filed; unlikely as a test dose): 77.67%

Compound: O=C(NC[C@H]1CCCC[C@H]1O)c1cccc2[nH]c(-c3ccco3)nc12
- Percent Effect (30.3 µM, […]): 13.65%
- Percent Effect (10 mM, 10 mM as filed; unlikely as a test dose): -65.92%

Compound: Cc1ccc(CN2C[C@@H](OCc3csc(C)n3)[C@H]3COC[C@H]32)s1.O=C(O)C(F)(F)F
- Percent Effect (30 µM, 30.03 µM): -8.753%

Compound: COc1ccc(CNC2CCc3ncnn3C2)cc1OCC1CC1 (stereo unspecified)
- Percent Effect (30 µM, 30.03 µM): -28.92%

Compound: Cc1cc(-c2cnc(NC3CCCC3)nc2-c2ccc(C)o2)on1
- Percent Effect (30.3 µM, […]): 59.7%

Compound: Cc1occc1-c1nc(NC2CCCC2)ncc1-c1ccccn1
- Percent Effect (30.3 µM, […]): 66.93%

Compound: Cc1cc(-c2cnc(NC3CCCC3)nc2-c2ccoc2)on1
- Percent Effect (30.3 µM, […]): 19.37%

Compound: Cc1cc(-c2cnc(NC3CC3)nc2-c2ccco2)on1
- Percent Effect (30.3 µM, […]): 20.38%

Compound: Cc1cc(-c2cnc(NC3CC3)nc2-c2ccc(C)o2)on1
- Percent Effect (30 µM, 30.03 µM): 25.68%

Compound: Cc1cc(-c2cnc(NC3CCCC3)nc2-c2ccoc2C)on1
- Percent Effect (30.3 µM, […]): 30.38%

Compound: Cc1cc(-c2cnc(NC3CC3)nc2-c2ccoc2C)on1
- Percent Effect (30.3 µM, […]): 6.625%

Compound: Cc1cc(-c2cnc(NC3CCCC3)nc2-c2ccco2)on1
- Percent Effect (30.3 µM, […]): 60.69%

Compound: Cc1cc(-c2cnc(NC3CCCCC3)nc2-c2ccco2)on1
- Percent Effect (30.3 µM, […]): 43.12%

Compound: CN(Cc1ccc2c(c1)OCCO2)Cc1nc2c(cnn2C)c(=O)[nH]1
- Percent Effect (30.3 µM, […]): 4.999%

Compound: CS(=O)(=O)N1CCO[C@@H]2CCN(Cc3ccncc3)CC[C@H]21.O=C(O)C(F)(F)F.O=C(O)C(F)(F)F
- Percent Effect (30.3 µM, […]): -50.12%

Compound: COc1ccc(Cl)cc1S(=O)(=O)N1C[C@@H]2CC[C@H](C1)N(C)C2=O
- Percent Effect (30 µM, 30.03 µM): 12.03%

Compound: O=C(O)C(F)(F)F.O=c1ccc2c(n1CC1CCOCC1)CCN(Cc1ccoc1)CC2
- Percent Effect (30 µM, 30.03 µM): -13.76%

Compound: COCCNC(=O)[C@H]1CN(Cc2cccs2)C[C@H]2OCC[C@@H]12.O=C(O)C(F)(F)F
- Percent Effect (30 µM, 30.03 µM): -47.27%

Compound: Cc1ccc(CN2C[C@@H]3CCCO[C@@H]3[C@H](N(C)Cc3ccco3)C2)s1.O=C(O)C(F)(F)F.O=C(O)C(F)(F)F
- Percent Effect (30 µM, 30.03 µM): 26.16%

Compound: COCCN1CCOCC12CCN(c1cnccn1)CC2.O=C(O)C(F)(F)F
- Percent Effect (30.3 µM, […]): -82.27%

Compound: Cn1c(C2CC2)nc2c1CCN(CCOc1ccc(C#N)cc1)C2
- Percent Effect (30 µM, 30.03 µM): 41.84%

Compound: Cn1c(C2CC2)nc2c1CCN(CCOc1ccccc1C#N)C2
- Percent Effect (30.3 µM, […]): 73.03%
- Percent Effect (10 mM, 10 mM as filed; unlikely as a test dose): 81.28%

Compound: Cn1c(C2CC2)nc2c1CCN(CCOc1cccc(F)c1)C2
- Percent Effect (30.3 µM, […]): 33.25%
- Percent Effect (10 mM, 10 mM as filed; unlikely as a test dose): -49.38%

Compound: Cc1cc(CN2CCN(C(=O)NC(C)Cn3ccnc3)CC2)on1 (stereo unspecified)
- Percent Effect (30.3 µM, […]): -36.86%

Compound: O=C(N1CCOCC1)[C@@]12CCO[C@@H]1CCN(C1CCCCC1)C2.O=C(O)C(F)(F)F
- Percent Effect (30 µM, 30.03 µM): -10.39%

Compound: O=C(N1CCOCC1)[C@@]12CCO[C@@H]1CCN(C1CCC1)C2.O=C(O)C(F)(F)F
- Percent Effect (30 µM, 30.03 µM): -13.96%

Compound: O=C(N1CCCO1)[C@@]12CCO[C@@H]1CCN(C1CCCCC1)C2.O=C(O)C(F)(F)F
- Percent Effect (30 µM, 30.03 µM): 51.2%

Compound: Cc1nnn2c1COC(CNCc1nccs1)C2.O=C(O)C(F)(F)F (stereo unspecified)
- Percent Effect (30 µM, 30.03 µM): 2.897%

Compound: Cc1cnn(CCNCC(O)COc2cc(Cl)ccc2Cl)c1 (stereo unspecified)
- Percent Effect (10 µM): 13.76%

Compound: CC(C)CNC(=O)C1(Cc2ccccc2-c2ccccc2)CCNC1 (stereo unspecified)
- Percent Effect (30.3 µM, […]): -113.5%

Compound: NC(=O)C1(Cc2ccccc2-c2cncnc2)CCCNC1 (stereo unspecified)
- Percent Effect (30.3 µM, […]): -3.769%

Compound: CC(C)NC(=O)C1(Cc2ccccc2-c2cncnc2)CCCNC1 (stereo unspecified)
- Percent Effect (30.3 µM, […]): -17.52%

Compound: CC(C)NC(=O)C1(Cc2ccccc2-c2ccccc2)CCCNC1 (stereo unspecified)
- Percent Effect (30.3 µM, […]): -11.23%

Compound: Cl.O=C(O)C1(Cc2cccc(-c3cccs3)c2)CCCNC1 (stereo unspecified)
- Percent Effect (30.3 µM, […]): -23.63%

Compound: CC(C)CNC(=O)C1(Cc2ccccc2-c2cccs2)CCNC1 (stereo unspecified)
- Percent Effect (30.3 µM, […]): 100.9%

Compound: Cl.O=C(O)C1(Cc2ccc(-c3cccs3)cc2)CCNC1 (stereo unspecified)
- Percent Effect (30.3 µM, […]): 15.36%

Compound: O=C(NC1CC1)C1(Cc2ccccc2-c2ccncc2)CCOCC1
- Percent Effect (30.3 µM, […]): -2.257%

Compound: Cl.O=C(N1CCCC1)C1(Cc2ccc(-c3cccs3)cc2)CCNC1 (stereo unspecified)
- Percent Effect (30.3 µM, […]): 100.9%

Compound: CC(C)NC(=O)C1(Cc2ccccc2-c2cccs2)CCNC1 (stereo unspecified)
- Percent Effect (30.3 µM, […]): 100.3%

Compound: O=C(NCCO)C1(Cc2ccccc2-c2ccncc2)CCOCC1
- Percent Effect (30.3 µM, […]): -12.36%

Compound: Cc1ccc(-c2ccccc2CC2(C(=O)NC(C)C)CCCNC2)cc1 (stereo unspecified)
- Percent Effect (30.3 µM, […]): 73.8%

Compound: COc1ccccc1CN(C)C(=O)CN1CC(n2nc(C)cc2C)C1
- Percent Effect (30 µM, 30.03 µM): 35.21%

Compound: CCC(NC(=O)C1CCN(S(C)(=O)=O)CC1)c1ccc(OC)cc1 (stereo unspecified)
- Percent Effect (30 µM, 30.03 µM): -21.57%

Compound: Cl.O=C(NCc1ccccc1F)C1=NOC2(CCNC2)C1 (stereo unspecified)
- Percent Effect (30 µM, 30.03 µM): 32.02%
